Common to all, as to assay: DAPPL (digital affinity profiling via proximity ligation, sequencing); 10 mM Tris-HCl pH 7.5, 50 mM NaCl, 1 mM DTT, 4% glycerol, room temperature, 30 min; GST-TFs on glutathione beads, 16-mer random dsDNA library, 0.1% formaldehyde crosslink after washing; high values mean tight binding
The target of one assay is T1, FEV (Homo sapiens, UniProt Q99581 1-238).
T1 sequence: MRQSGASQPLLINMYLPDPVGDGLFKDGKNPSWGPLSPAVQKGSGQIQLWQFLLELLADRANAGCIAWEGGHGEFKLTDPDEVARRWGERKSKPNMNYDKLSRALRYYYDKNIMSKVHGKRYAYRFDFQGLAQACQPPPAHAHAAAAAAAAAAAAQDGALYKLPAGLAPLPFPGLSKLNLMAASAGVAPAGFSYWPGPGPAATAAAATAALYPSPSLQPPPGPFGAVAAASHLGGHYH
The note with it: protein: recombinant; tags: N-terminal GST; dsDNA, one strand shown. An outline of the steps:
(§1)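 Binding signal is each hexamer's read frequency for a factor divided by its frequency in the tag-only sample. The factors were GST-fused human transcription factors from yeast, captured on glutathione beads, DNA-barcoded and pooled with that sample. Pools were incubated with 200 nmole of a random double-stranded 16-mer DNA library in Tris/NaCl/DTT/glycerol buffer at room temperature for 30 min, then washed, crosslinked with 0.1% formaldehyde, proximity-ligated with BsaI/T4 ligase (1 h, 37 °C), PCR-amplified and sequenced on an Illumina NextSeq500.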

The next assay deals with ETV5 (Homo sapiens, UniProt P41161 1-510). To be noted: protein: recombinant; tags: N-terminal GST; dsDNA, one strand shown. An outline of the steps: as §1
The target in the next assay is HSF1 (Homo sapiens, UniProt Q00613 1-529). The note with it: protein: recombinant; tags: N-terminal GST; chain copies: 3; dsDNA, one strand shown. An outline of the steps:
as §1

A further assay concerns the target T2, SPIC (Homo sapiens, UniProt Q8N5J4 1-248).
T2 sequence: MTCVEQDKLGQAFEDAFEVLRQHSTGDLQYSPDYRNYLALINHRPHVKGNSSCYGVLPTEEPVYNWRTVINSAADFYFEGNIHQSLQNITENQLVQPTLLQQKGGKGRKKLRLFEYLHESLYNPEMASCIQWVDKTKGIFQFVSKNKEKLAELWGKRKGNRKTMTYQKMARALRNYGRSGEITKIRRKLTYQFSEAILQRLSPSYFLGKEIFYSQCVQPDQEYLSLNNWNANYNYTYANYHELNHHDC
The note with it: protein: recombinant; tags: N-terminal GST; dsDNA, one strand shown. An outline of the steps:
as §1

The next assay has as its target ELF4 (Homo sapiens, UniProt Q99607 1-663). To be noted: protein: recombinant; tags: N-terminal GST; dsDNA, one strand shown. In short, it runs like this: as §1
Another assay concerns the target T3, ELK4 (Homo sapiens, UniProt P28324-2 1-405).
T3 sequence: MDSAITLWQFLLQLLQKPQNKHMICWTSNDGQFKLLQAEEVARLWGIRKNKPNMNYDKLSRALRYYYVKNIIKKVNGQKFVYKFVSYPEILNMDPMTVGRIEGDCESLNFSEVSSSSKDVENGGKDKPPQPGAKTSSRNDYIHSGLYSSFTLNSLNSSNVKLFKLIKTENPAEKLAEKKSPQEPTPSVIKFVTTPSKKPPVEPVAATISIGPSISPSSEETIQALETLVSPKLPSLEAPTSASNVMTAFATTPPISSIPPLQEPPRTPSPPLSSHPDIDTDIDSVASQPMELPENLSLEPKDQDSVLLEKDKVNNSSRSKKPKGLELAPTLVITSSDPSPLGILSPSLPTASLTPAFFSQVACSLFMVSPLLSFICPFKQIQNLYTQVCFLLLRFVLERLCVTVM
The note with it: protein: recombinant; tags: N-terminal GST; dsDNA, one strand shown. In short, it runs like this:
as §1

Another assay addresses T4, ETV2 (Homo sapiens, UniProt O00321 1-342).
T4 sequence: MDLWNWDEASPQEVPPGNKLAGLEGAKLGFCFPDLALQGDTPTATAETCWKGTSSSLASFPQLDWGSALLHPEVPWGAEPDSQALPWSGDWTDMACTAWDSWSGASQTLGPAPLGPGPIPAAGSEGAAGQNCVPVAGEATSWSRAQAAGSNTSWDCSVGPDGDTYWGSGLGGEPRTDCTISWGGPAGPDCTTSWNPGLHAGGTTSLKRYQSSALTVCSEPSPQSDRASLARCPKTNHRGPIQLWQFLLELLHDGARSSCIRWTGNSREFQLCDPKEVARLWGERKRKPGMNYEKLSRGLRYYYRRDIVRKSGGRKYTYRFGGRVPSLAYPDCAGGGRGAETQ
The note with it: protein: recombinant; tags: N-terminal GST; dsDNA, one strand shown. An outline of the steps:
as §1

Another assay concerns the target T5, ELF3 (Homo sapiens, UniProt P78545 1-371).
T5 sequence: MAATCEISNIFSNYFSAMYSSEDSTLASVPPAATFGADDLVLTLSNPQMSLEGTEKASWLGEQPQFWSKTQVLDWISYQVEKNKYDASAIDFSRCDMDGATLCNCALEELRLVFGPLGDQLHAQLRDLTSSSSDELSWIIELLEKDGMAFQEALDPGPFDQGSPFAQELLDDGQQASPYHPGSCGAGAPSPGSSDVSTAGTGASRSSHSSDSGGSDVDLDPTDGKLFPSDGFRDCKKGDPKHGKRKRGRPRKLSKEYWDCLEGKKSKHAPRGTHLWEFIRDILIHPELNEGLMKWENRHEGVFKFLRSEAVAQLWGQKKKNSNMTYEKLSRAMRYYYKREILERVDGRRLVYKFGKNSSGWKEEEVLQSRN
To be noted: protein: recombinant; tags: N-terminal GST; dsDNA, one strand shown. An outline of the steps: as §1

A further assay addresses CRX (Homo sapiens, UniProt O43186 1-299). The note with it: protein: recombinant; tags: N-terminal GST; dsDNA, one strand shown. In short, it runs like this:
as §1

For a further assay, the target named is ETV1 (Homo sapiens, UniProt P50549 1-477). To be noted: protein: recombinant; tags: N-terminal GST; dsDNA, one strand shown. In short, it runs like this: as §1
A further assay concerns the target T6, ERF (Homo sapiens, UniProt P50548 1-548).
T6 sequence: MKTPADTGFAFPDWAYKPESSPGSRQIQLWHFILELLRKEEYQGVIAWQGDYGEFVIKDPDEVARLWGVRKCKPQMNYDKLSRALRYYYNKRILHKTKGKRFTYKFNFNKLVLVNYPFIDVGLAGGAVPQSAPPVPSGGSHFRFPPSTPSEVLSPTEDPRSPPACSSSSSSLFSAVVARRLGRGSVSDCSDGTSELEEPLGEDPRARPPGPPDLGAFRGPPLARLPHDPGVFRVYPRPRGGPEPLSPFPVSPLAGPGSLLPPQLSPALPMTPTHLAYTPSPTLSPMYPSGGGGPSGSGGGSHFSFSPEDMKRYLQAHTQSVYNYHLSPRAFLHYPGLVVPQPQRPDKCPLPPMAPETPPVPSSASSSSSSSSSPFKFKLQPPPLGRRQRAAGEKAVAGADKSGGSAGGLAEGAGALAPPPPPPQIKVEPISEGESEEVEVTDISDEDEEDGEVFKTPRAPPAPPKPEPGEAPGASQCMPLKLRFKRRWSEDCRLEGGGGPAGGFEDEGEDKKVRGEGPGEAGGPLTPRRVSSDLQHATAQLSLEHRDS
To be noted: protein: recombinant; tags: N-terminal GST; dsDNA, one strand shown. In short, it runs like this: as §1

A further assay addresses T7, ETV3L (Homo sapiens, UniProt Q6ZN32 1-361).
T7 sequence: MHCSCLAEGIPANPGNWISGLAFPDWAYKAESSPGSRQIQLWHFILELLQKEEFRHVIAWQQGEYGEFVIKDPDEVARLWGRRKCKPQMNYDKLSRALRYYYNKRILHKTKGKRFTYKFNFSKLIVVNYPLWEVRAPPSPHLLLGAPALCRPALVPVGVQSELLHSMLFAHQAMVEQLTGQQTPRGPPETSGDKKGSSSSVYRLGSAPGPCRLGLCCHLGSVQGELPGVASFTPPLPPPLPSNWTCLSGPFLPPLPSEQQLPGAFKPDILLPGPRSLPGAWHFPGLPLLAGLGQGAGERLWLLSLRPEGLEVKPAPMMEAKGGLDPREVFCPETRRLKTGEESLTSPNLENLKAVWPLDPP
To be noted: protein: recombinant; tags: N-terminal GST; dsDNA, one strand shown. An outline of the steps:
as §1

Another assay addresses T8, ETS2 (Homo sapiens, UniProt P15036 1-469).
T8 sequence: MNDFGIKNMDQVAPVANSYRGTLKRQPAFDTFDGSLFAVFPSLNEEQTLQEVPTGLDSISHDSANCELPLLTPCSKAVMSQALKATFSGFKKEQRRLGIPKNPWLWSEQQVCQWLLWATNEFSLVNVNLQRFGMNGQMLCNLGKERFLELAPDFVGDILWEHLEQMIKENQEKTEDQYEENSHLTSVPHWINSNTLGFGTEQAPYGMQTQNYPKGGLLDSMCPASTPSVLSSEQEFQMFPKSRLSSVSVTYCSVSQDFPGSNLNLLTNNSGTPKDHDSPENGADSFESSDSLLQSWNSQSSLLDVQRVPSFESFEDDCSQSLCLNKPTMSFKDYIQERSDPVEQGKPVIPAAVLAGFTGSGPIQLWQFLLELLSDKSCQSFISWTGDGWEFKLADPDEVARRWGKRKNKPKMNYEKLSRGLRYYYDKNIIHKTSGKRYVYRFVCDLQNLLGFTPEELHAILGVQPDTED
To be noted: protein: recombinant; tags: N-terminal GST; dsDNA, one strand shown. An outline of the steps:
as §1

The target in another assay is T9, SPDEF (Homo sapiens, UniProt O95238 1-335).
T9 sequence: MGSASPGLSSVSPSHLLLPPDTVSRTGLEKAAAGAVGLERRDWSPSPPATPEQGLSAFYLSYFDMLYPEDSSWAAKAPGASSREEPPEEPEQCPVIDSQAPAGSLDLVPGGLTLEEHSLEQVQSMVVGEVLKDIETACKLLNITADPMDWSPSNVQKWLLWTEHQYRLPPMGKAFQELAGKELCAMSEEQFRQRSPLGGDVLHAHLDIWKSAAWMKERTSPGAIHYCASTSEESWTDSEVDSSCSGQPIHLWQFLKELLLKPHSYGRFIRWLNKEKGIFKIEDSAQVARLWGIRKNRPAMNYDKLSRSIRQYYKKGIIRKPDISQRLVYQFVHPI
The note with it: protein: recombinant; tags: N-terminal GST; dsDNA, one strand shown. An outline of the steps: as §1

A further assay deals with T10, ETV7 (Homo sapiens, UniProt Q9Y603 1-341).
T10 sequence: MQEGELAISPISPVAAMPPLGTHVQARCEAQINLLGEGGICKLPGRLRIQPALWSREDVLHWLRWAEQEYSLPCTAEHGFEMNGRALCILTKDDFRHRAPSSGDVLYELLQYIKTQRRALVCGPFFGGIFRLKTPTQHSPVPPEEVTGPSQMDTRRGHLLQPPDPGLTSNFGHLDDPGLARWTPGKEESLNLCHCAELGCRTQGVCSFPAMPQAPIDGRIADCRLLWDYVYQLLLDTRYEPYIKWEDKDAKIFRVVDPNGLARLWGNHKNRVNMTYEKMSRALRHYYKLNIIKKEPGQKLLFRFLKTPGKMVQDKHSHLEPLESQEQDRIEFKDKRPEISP
The note with it: protein: recombinant; tags: N-terminal GST; dsDNA, one strand shown. An outline of the steps:
as §1

In another assay the target is T11, ELF5 (Homo sapiens, UniProt Q9UKW6-2 1-255).
T11 sequence: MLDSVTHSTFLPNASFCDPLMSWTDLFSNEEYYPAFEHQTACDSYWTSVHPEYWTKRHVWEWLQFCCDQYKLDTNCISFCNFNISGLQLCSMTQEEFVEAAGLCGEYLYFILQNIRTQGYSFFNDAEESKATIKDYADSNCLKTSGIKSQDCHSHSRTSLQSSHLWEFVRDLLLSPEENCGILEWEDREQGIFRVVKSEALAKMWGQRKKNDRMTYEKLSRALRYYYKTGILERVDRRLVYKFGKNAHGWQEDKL
To be noted: protein: recombinant; tags: N-terminal GST; dsDNA, one strand shown. In short, it runs like this:
as §1

For the next assay, the target named is T12, ETV3 (Homo sapiens, UniProt P41162-2 1-143).
T12 sequence: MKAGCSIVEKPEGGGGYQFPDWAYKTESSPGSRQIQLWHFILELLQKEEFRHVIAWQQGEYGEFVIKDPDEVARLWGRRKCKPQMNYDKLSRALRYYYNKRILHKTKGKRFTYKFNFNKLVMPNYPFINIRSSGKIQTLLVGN
The note with it: protein: recombinant; tags: N-terminal GST; dsDNA, one strand shown. In short, it runs like this:
as §1

The next assay concerns the target ETV6 (Homo sapiens, UniProt P41212 1-452). To be noted: protein: recombinant; tags: N-terminal GST; dsDNA, one strand shown. In short, it runs like this:
as §1

Sequence of ETV6 (P41212 whole entry): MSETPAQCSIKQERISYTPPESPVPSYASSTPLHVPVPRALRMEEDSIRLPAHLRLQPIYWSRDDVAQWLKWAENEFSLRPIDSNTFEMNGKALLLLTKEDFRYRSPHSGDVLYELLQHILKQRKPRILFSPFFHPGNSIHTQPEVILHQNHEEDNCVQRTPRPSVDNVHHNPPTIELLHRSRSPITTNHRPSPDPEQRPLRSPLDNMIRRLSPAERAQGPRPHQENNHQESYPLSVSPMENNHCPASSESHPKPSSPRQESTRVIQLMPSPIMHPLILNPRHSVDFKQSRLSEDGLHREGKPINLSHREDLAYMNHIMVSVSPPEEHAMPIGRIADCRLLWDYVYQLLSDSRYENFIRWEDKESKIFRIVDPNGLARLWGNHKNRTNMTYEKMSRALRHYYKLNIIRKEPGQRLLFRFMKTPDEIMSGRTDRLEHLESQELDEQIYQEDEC
Sequence of ETV1 (P50549 whole entry): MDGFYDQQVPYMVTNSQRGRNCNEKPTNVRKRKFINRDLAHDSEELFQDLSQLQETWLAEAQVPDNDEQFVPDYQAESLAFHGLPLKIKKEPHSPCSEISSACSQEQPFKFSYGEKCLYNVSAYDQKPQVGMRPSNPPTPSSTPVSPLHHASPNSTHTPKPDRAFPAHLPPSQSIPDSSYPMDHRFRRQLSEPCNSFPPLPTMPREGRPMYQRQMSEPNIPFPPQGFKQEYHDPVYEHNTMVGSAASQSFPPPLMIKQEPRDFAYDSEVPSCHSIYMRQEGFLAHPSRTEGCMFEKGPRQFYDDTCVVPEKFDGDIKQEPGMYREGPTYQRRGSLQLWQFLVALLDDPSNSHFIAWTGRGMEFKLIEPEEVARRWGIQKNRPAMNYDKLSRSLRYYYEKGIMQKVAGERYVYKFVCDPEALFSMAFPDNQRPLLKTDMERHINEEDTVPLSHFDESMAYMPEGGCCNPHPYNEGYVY
Sequence of ELF4 (Q99607 whole entry): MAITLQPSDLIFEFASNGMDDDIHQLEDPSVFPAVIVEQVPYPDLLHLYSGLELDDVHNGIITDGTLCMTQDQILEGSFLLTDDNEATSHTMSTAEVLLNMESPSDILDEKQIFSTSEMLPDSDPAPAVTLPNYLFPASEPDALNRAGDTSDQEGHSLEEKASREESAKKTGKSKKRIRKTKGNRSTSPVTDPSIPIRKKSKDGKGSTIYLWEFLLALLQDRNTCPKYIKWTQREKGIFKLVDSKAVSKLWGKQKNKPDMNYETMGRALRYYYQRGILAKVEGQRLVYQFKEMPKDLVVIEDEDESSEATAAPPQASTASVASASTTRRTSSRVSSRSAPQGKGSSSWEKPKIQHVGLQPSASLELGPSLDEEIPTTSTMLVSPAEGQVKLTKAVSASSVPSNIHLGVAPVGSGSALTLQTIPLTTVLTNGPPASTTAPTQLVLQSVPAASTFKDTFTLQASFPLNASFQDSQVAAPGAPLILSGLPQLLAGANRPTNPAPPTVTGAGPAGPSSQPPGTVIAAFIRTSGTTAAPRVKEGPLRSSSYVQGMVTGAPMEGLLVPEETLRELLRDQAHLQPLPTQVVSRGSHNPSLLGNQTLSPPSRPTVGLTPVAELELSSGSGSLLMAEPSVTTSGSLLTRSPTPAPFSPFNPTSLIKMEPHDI
Sequence of ETV5 (P41161 whole entry): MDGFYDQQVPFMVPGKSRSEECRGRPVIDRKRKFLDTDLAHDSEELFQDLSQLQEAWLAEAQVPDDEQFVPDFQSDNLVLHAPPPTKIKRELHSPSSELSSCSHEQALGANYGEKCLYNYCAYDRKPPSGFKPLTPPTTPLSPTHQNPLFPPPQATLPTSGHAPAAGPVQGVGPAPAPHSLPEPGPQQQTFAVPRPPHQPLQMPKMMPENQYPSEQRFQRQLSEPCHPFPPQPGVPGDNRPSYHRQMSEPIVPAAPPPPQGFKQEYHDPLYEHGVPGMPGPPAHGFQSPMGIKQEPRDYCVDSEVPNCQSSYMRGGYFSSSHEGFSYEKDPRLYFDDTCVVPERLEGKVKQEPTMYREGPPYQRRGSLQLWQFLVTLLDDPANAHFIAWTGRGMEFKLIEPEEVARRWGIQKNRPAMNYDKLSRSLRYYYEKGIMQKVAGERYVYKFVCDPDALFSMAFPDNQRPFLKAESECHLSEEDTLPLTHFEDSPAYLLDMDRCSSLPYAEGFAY
Sequence of HSF1 (Q00613 whole entry): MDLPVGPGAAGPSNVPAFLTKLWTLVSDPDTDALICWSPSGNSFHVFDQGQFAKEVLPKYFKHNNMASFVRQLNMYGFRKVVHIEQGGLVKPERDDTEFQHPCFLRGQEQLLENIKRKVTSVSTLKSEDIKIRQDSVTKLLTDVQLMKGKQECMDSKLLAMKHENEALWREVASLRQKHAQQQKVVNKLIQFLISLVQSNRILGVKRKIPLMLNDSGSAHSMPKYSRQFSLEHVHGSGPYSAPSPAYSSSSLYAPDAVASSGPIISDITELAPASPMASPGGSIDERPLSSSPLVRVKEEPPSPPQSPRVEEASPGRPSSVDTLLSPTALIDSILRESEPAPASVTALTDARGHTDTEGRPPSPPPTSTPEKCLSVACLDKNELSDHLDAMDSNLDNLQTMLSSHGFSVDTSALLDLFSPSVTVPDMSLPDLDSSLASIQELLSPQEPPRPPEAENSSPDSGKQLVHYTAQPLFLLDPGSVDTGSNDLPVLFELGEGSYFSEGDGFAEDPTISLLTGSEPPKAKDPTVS
Sequence of CRX (O43186 whole entry): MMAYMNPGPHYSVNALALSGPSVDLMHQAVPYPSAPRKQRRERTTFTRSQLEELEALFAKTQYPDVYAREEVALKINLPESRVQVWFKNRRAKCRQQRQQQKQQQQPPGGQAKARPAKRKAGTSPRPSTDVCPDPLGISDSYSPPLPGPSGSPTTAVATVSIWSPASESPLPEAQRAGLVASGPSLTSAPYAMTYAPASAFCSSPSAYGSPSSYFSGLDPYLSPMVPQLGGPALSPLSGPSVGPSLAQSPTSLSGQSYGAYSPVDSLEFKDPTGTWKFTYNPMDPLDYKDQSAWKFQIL

As for TACACT, the binding signal is 1.5 fold enrichment (6-mer frequency, TF over GST control) with FEV; 1.5 fold enrichment (6-mer frequency, TF over GST control) with ETV5; 1.31 fold enrichment (6-mer frequency, TF over GST control) with HSF1; 1.58 fold enrichment (6-mer frequency, TF over GST control) with SPIC; 1.42 fold enrichment (6-mer frequency, TF over GST control) in the assay with ELF4; 1.53 fold enrichment (6-mer frequency, TF over GST control) with ELK4. For the same sequence, the binding signal with ETV2 was 1.46 fold enrichment (6-mer frequency, TF over GST control); with ELF3 it was 1.36 fold enrichment (6-mer frequency, TF over GST control); in the assay with CRX, 1.35 fold enrichment (6-mer frequency, TF over GST control); with ETV1 it was 1.59 fold enrichment (6-mer frequency, TF over GST control); with ERF it was 1.51 fold enrichment (6-mer frequency, TF over GST control); in the assay with ETV3L, 1.51 fold enrichment (6-mer frequency, TF over GST control). For the same sequence, the binding signal with ETS2 is 1.49 fold enrichment (6-mer frequency, TF over GST control); with SPDEF it was 1.55 fold enrichment (6-mer frequency, TF over GST control); with ETV7 it was 1.49 fold enrichment (6-mer frequency, TF over GST control); in the assay with ELF5 it was 1.52 fold enrichment (6-mer frequency, TF over GST control); with ETV3, 1.45 fold enrichment (6-mer frequency, TF over GST control); in the assay with ETV6, 1.6 fold enrichment (6-mer frequency, TF over GST control).
